Screens: PubChem BioAssay, National Center for Advancing Translational Sciences (NCATS)
JMJD2A Tudor = qHTS Assay for Inhibitors of JMJD2A-Tudor Domain; 390,000 compounds, 4.4% hits; AID 504339, 2011; Potency, µM (doses to about 114 µM), without a hit: top-dose activity change, negative = inhibition, most hits filed as inhibitors; AlphaScreen JMJD2A-Tudor / H3K4me3 peptide binding; also: % is scaled to controls: 0 for no effect and ±100 for the full control effect; nearly all actives have a fitted effect of over 50% in size
Sfp inh = qHTS Assay for Inhibitors of Bacillus subtilis Sfp phosphopantetheinyl transferase (PPTase). Biochemical Sfp PPTase activity, qHTS. Potency, µM, inactives show largest response in the series, negative = inhibition, hits mostly inhibitors. 4'-phosphopantetheinyl transferase ffp (Bacillus subtilis), Q9F4F7. 310,000 compounds, 3.5% hits;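 also: the enzyme is Sfp with the accession as filed and its product quenches rhodamine fluorescence; 0% = enzyme reaction without inhibitor and -100% = no enzyme wells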
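Compounds were incubated with enzyme (final 15 nM) for 15 min at room temperature before substrate addition started the reaction. Fluorescence at 525 nm excitation, 598 nm emission was recorded immediately and after 30 minutes.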
HP1b binding inh = HTS for Inhibitors of HP1-beta Chromodomain Interactions with Methylated Histone Tails; 390,000 compounds, 0.56% hits; AID 540317, 2011; Chromobox protein homolog 1 (Homo sapiens), P83916; Potency, µM (titrated, usually from 114 µM), for the others: at the top dose activity change, negative = inhibition, most hits filed as inhibitors; AlphaScreen HP1-beta / biotin-H3K9me3 peptide binding; also: nearly all actives have a fitted effect of over 70% in size
Target sequence (P83916 whole entry, looked up): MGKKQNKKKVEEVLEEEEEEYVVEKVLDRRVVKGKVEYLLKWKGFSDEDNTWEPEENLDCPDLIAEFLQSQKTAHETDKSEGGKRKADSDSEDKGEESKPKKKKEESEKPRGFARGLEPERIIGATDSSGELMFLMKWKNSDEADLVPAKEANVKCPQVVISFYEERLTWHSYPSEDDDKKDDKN
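Compound inhibition of the preformed complex between 50 nM HP1-beta and 50 nM biotinylated H3K9me3 peptide was read by AlphaScreen. Buffer was PBS pH 7.4 with 0.01% Tween-20. Incubations ran 30 min at room temperature, with 10 ug/mL donor/acceptor beads.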
L3MBTL1 inh = qHTS Assay for the Inhibitors of L3MBTL1; Lethal(3)malignant brain tumor-like protein 1 (Homo sapiens), Q9Y468; AlphaScreen L3MBTL1–H3K9me1 peptide binding; Potency, µM (highest dose often 57.1 µM), without a hit: at the top dose activity, negative = inhibition, usual class: inhibitors; 230,000 compounds, 0.66% hits; also: % is scaled to controls: 0 for no effect and ±100 for the full control effect; nearly all actives have a fitted effect of over 60% in size
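Displacement of a biotinylated histone H3(1-15) peptide monomethylated at Lys9 (75 nM) from L3MBTL1 (50 nM) was measured by AlphaScreen after a 30 min room-temperature compound incubation; cefsulodin titration served as intraplate control.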
G9a block = qHTS Assay for Inhibitors of Histone Lysine Methyltransferase G9a; G9a H3K9 monomethylation, AlphaScreen, 2 h; Potency, µM (highest dose often 102 µM), inactives show at the top dose activity, negative = inhibition, actives largely listed as inhibitors; 350,000 compounds, 8.8% hits; AID 504332, 2011; also: % is scaled to controls: 0 for no effect and ±100 for the full control effect; nearly all actives have a fitted effect of over 75% in size
Target sequence (Q96KQ7 913-1193 limits assumed): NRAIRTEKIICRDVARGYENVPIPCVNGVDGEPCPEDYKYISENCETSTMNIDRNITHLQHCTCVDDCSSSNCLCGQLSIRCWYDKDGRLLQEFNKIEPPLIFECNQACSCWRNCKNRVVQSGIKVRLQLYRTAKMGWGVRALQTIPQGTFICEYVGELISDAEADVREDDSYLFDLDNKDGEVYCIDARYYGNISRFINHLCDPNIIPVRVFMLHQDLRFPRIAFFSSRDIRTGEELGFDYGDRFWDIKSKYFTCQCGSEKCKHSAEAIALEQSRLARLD
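Quantitative HTS format: methyltransferase activity on a biotin-tagged H3K9 peptide is measured by AlphaScreen, using a rabbit anti-monomethyl-H3K9 antibody with streptavidin donor and anti-IgG acceptor beads. Final levels are 20 nM enzyme, 500 nM peptide, 20 uM SAM; 2 h RT.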
BAZ2B block = qHTS Assay for Inhibitors of BAZ2B | Bromodomain adjacent to zinc finger domain protein 2B (Homo sapiens), Q9UIF8 | AlphaScreen BAZ2B-H3K14Ac peptide displacement | 360,000 compounds, 4.4% hits | Potency, µM (highest dose often 114 µM), for the others: at the top dose activity change, negative = inhibition, most hits filed as inhibitors; also: % is scaled to controls: 0 for no effect and ±100 for the full control effect; nearly all actives have a fitted effect of over 60% in size
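AlphaScreen luminescence quantifies BAZ2B engagement of H3K14Ac peptide; the protein and biotinylated peptide are both at 50 nM final, buffer PBS pH 7.4 with 0.01% Tween-20, all steps at room temperature.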
The depositor's hits bear a star; [ ] = another dose, or the depositor's remark. Sampled rows, rich in hits. Any-hit rate of the full collection: about 12%. Calls follow the shape of the dose curve; as a rule, active = well fitted curve in the direction sought with a large enough effect; inconclusive = small, poorly fitted or top-dose-only effect, or another doubt; inactive = no such curve, though single readings can be large; an effect the other way counts as inactive or inconclusive. Potency is read from the fitted curve at half-maximal effect.

What do the screens show for `Cn1c(NN=O)nc2ccccc21`?
JMJD2A Tudor: inconclusive; Sfp inh: 40µM*; HP1b binding inh: -2%; L3MBTL1 inh: -14%; G9a block: 8.9µM*; BAZ2B block: inconclusive

Results for c1cc(CNCCc2ccc3c(c2)OCO3)ccn1 ?
JMJD2A Tudor: 8.9µM*; Sfp inh: -10%; HP1b binding inh: inconclusive; L3MBTL1 inh: -1%[2.29 µM]; G9a block: 23%[0.501 µM]; BAZ2B block: 56µM*

Results for NC(C(=O)O)c1cc(=O)[nH]o1 (stereo not drawn) ?
JMJD2A Tudor: -2%; Sfp inh: 79µM*; HP1b binding inh: 37%; L3MBTL1 inh: -3%; G9a block: 0%[59 µM]; BAZ2B block: 39%

What do the screens show for `Cc1cc(C)nc(N/N=C/C2=C(O)CC(c3ccccc3)CC2=O)n1` (stereo not drawn)?
Sfp inh: 11%; G9a block: -13%; BAZ2B block: 22µM*

Results for NC(Cn1ccc(=O)c(O)c1)C(=O)O (stereo not drawn) ?
Sfp inh: 6%; G9a block: 5%[2.33 µM]

What do the screens show for `O=C1NC(=O)N(Cc2ccco2)C(=O)/C1=C/c1cccn1CCOc1ccccc1Cl`?
JMJD2A Tudor: -25%; Sfp inh: -10%; HP1b binding inh: 25%; L3MBTL1 inh: inconclusive; G9a block: inconclusive; BAZ2B block: 45µM*

Results for Cn1c(O)c(C(=Nc2ccccc2)SCc2ccc(Cl)cc2)c(=O)n(C)c1=O ?
JMJD2A Tudor: inconclusive; Sfp inh: 45µM*; HP1b binding inh: 60%; G9a block: inconclusive; BAZ2B block: inconclusive

How did CC(=O)Nc1nnc(SCC(=O)NCCOc2ccccc2)s1 do in these assays?
JMJD2A Tudor: -18%; Sfp inh: -11%; HP1b binding inh: -5%; G9a block: inconclusive; BAZ2B block: inconclusive

What do the screens show for `CC[C@H](C)[C@H](NC(=O)CN)C(=O)N[C@@H](CC(C)C)C(=O)NCC(=O)N[C@@H](Cc1ccccc1)C(=O)N[C@H](C(=O)N[C@@H](Cc1ccccc1)C(=O)N[C@H](C(=O)N[C@@H](CC(C)C)C(=O)O)[C@@H](C)O)C(C)C`?
Sfp inh: 7%

How did CN1CCN(c2ccc([N+](=O)[O-])c(Sc3ccccn3)c2)CC1 do in these assays?
JMJD2A Tudor: -17%; Sfp inh: 13%; HP1b binding inh: 8%; L3MBTL1 inh: -14%; G9a block: 0%; BAZ2B block: -18%

What do the screens show for `CCC(C)n1c(O)c(/C=N/Nc2ccccc2)c(=O)[nH]c1=S` (stereo not drawn)?
JMJD2A Tudor: inconclusive; Sfp inh: 45µM*; HP1b binding inh: 6%; L3MBTL1 inh: -17%; G9a block: 1.1µM*; BAZ2B block: inconclusive

How did Cc1[nH]c(=O)n(C(C)(C)C)c(=O)c1Cl do in these assays?
Sfp inh: 19%

What do the screens show for `COc1ccccc1N1CCN(Cc2cccc(Br)c2)CC1`?
JMJD2A Tudor: 13µM*; Sfp inh: -25%; HP1b binding inh: inconclusive; L3MBTL1 inh: -8%; G9a block: 11µM*; BAZ2B block: 50µM*

How did CC(C)c1ccc(N2C(=O)NC(=O)/C(=C/C=C/c3ccco3)C2=O)cc1 do in these assays?
JMJD2A Tudor: inconclusive; Sfp inh: -12%; HP1b binding inh: -6%; L3MBTL1 inh: inconclusive; G9a block: 50µM*; BAZ2B block: inconclusive

How did Brc1ccc2[nH]cc(C=NN3CCCCCC3)c2c1 do in these assays?
JMJD2A Tudor: 50µM*; HP1b binding inh: inconclusive

What do the screens show for `CC1COC2=C1C(=O)C(=O)c1c2ccc2c1CCCC2(C)C` (stereo not drawn)?
Sfp inh: inconclusive; G9a block: 7.1µM*

What do the screens show for `Cc1ccc(-n2c(C)cc(/C=C3/C(=O)NC(=O)N(Cc4ccco4)C3=O)c2C)cc1`?
JMJD2A Tudor: inconclusive; Sfp inh: inconclusive; HP1b binding inh: -14%; L3MBTL1 inh: inconclusive; G9a block: inconclusive; BAZ2B block: 35µM*

Results for CN1C(=O)C(Cc2c[nH]c3ccccc23)C(=O)N(C)C1=O ?
Sfp inh: 40µM*; L3MBTL1 inh: -15%; G9a block: 13µM*; BAZ2B block: -5%

How did CN1C(=O)C(C2(C#N)CCCCC2)C(=O)N(C)C1=O do in these assays?
JMJD2A Tudor: -11%; Sfp inh: 10%; HP1b binding inh: 42%; L3MBTL1 inh: -4%; G9a block: 50µM*; BAZ2B block: 12%

Results for Cc1ccccc1CN1CCc2nc(N3CCN(c4ccccn4)CC3)ncc2C1 ?
JMJD2A Tudor: 89µM*; HP1b binding inh: 20%; G9a block: -3%[12.7 µM]; BAZ2B block: inconclusive

Results for COC1=CC(=O)O[C@H](/C=C/c2ccc3c(c2)OCO3)C1 ?
Sfp inh: 18%

How did C[C@]12CC[C@H](OS(=O)(=O)O)CC1=CCC1C2CC[C@]2(C)C(=O)CC[C@@H]12 (stereo partly drawn) do in these assays?
Sfp inh: -5%; G9a block: 32%[12.7 µM]

Results for CCc1n[nH]c(=S)n1/N=C/c1c(C)nn(-c2ccccc2)c1Cl ?
JMJD2A Tudor: inconclusive; Sfp inh: -2%; HP1b binding inh: 35%; G9a block: 1.8µM*; BAZ2B block: -4%

Results for CN(C)[C@@H]1C(=O)C(C(N)=O)=C(O)[C@@]2(O)C(=O)C3=C(O)c4c(O)ccc(Cl)c4[C@@](C)(O)C3C[C@@H]12 (stereo partly drawn) ?
JMJD2A Tudor: 11µM*; Sfp inh: 5%; HP1b binding inh: 31%; L3MBTL1 inh: inconclusive; G9a block: 50µM*; BAZ2B block: 45µM*
